Shown are actives, neighbours in structure and some others; about 2.2% of the full set was active somewhere.
TLR9-MyD88 inh: inhibitors of human TLR9-MyD88 binding. AID 504734. CHO BLA complementation TLR9-MyD88, CCF4 FRET ratio. actives 0.21% (n = 340,000). inhibition, % at 4.98 µM;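 active = inhibition above the mean over all tested compounds plus 3 SD, cut at about 21% in these data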;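 note: 0% = DMSO only wells and 100% = clavulanate BLA inhibitor control wells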
TLR4-MyD88 BLA: inhibitors of human TLR4-MyD88 binding; AID 861; HeLa CL3-4 TLR4/MyD88 BLA complementation, FRET ratio; actives 0.18% (n = 200,000); inhibition, % at 8.4 µM; in the data active = inhibition above about 25%;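 note: 0% = vehicle and 100% = reference inhibitor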
GRK2 aptamer HTS: blocks RNA aptamer binding to human GRK2 | bead flow cytometry, FAM-aptamer displacement from GRK2 | inhibition of aptamer binding, % at 10 µM | actives 0.59% (n = 330,000);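 active = inhibition of aptamer binding above 40%, roughly 3 SD of noise, on plates passing a quality check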;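 note: median bead fluorescence of bound FAM aptamer so fluorescent compounds give negative values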
NOD2 RIPK2 PPI: inhibitors of human NOD2-RIPK2 interaction | CHO BLA complementation NOD2-RIPK2, CCF4 ratio | actives 0.38% (n = 360,000) | O43353 | inhibition, % at 4.98 µM; in the data active = inhibition above about 21%;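 note: 0% = vehicle only and 100% = reference blocker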
Target sequence (O43353 whole entry, looked up): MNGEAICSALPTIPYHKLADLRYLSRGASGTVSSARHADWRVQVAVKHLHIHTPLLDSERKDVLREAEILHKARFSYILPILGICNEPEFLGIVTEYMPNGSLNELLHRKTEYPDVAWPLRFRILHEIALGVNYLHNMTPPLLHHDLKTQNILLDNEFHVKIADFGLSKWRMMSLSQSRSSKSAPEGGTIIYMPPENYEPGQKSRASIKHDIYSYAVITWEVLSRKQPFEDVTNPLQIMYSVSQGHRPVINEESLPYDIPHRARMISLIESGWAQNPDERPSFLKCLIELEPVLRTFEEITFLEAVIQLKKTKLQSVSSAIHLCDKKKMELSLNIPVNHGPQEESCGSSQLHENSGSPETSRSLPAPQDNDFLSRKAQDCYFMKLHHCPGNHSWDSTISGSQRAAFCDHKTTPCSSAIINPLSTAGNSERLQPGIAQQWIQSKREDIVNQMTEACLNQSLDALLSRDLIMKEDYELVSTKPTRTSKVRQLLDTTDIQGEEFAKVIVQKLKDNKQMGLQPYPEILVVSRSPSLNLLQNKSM
TMEM16A act: mouse TMEM16A channel activation, primary screen; B-score at 10 µM; Q8BHY3; actives 0.3% (n = 340,000); HEK293 TMEM16A/YFP-H148Q/I152L, iodide quench fluorescence; stronger effect = lower value;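 active = fluorescence-ratio B-score plate-corrected deviation score at least 3 library SD below zero, with starting fluorescence score within 5 deviations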;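 note: channel opened by trigger with iodide after compound preincubation; score built on the fluorescence ratio of max minus min over baseline; more negative score means more quench and so TMEM16A activation or potentiation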
ANO1 block: blocks the mouse calcium-activated chloride channel TMEM16A | Q8BHY3 | HEK293 TMEM16A/YFP iodide influx fluorescence, ionomycin | normalized B-score (activity score, 25-100; higher = stronger inhibition) at 10 µM | actives 1.2% (n = 310,000) | AID 588511;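 active = ratio plate-corrected score three or more library SD toward inhibition, starting fluorescence score within five deviations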;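 note: score derived from kinetic fluorescence span divided by baseline fluorescence per well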
GRK2 inh confirm: confirmation of human GRK2 inhibitors displacing RNA aptamer | shares compounds with GRK2 aptamer HTS | aptamer displacement, % at 10 µM | actives 4% (n = 2,000) | bead-bound GRK2, FAM-aptamer displacement, flow cytometry;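 active = aptamer displacement above 40%, near three times the noise of non-fluorescent compounds, on plates passing quality checks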;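 note: negative values mostly reflect intrinsic compound fluorescence rather than true enhancement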
Aptamer quench: fluorescent aptamer quenching in GRK2 counter-screen dose response | shares compounds with GRK2 aptamer HTS | Fluorescent RNA aptamer beads, flow cytometry; stronger effect = higher value | fluorescence change (kMESF span), kMESF (test concentration not listed) | 110 tested, under 10 active;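 active = compounds whose bead fluorescence drops by more than 37 kMESF across the dose range, marking them as dye quenchers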
FAM quench CP1: counter-screen for GRK2 aptamer inhibitors: fluorescent aptamer quenchers | shares compounds with GRK2 aptamer HTS | Carboxyfluorescein RNA aptamer on beads, flow cytometry quenching; stronger effect = lower value | fluorescence response (% of DMSO), % at 10 µM | 2,000 tested, under 10 active | AID 504580;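 active = compounds that quench the bead-bound fluorescent RNA probe, cutting fluorescence to under half of the solvent control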;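 note: counterscreen run without GRK2 so only probe quenching by compound is measured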
GRK2 confirm 2: confirmation of human GRK2 inhibitors binding RNA aptamer site | shares compounds with GRK2 aptamer HTS | bead-bound GRK2, FAM-aptamer displacement, flow cytometry | inhibition of aptamer binding, % at 10 µM | 360 tested, under 10 active;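 active = inhibition of aptamer binding above 40%, about triple the noise seen with nonglowing compounds, on plates passing quality control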;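 note: negative values mostly come from compounds that fluoresce themselves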
FAM quench CP2: aptamer fluorescence quenching in GRK2 counter-screen. shares compounds with GRK2 aptamer HTS. carboxyfluorescein RNA aptamer beads, flow cytometry quenching; stronger effect = lower value. fluorescence response vs DMSO, % at 10 µM. 360 tested, under 10 active. AID 588494;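 active = response vs DMSO under 50%, meaning signal dropped by over half, treated as fluorescence quencher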;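 note: labelled aptamer on streptavidin beads without GRK2 as a quench counter-screen; 100% = bead fluorescence of DMSO wells and lower means quenching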
* = called active by the depositor; i = inactive; . = not tested or not shown.

SMILES | TLR9-MyD88 inh | TLR4-MyD88 BLA | GRK2 aptamer HTS | NOD2 RIPK2 PPI | TMEM16A act | ANO1 block | GRK2 inh confirm | FAM quench CP1 | others
Cc1cc(O)c(C2=Nc3ccccc3SC(c3ccc(Cl)cc3)C2)c(=O)o1 (centres undefined) | 4.5 | 5.1 | 2.0 | -2.2 | i | i | . | .
CN(C)CCC1(C2=CCCC2)CC/C(=C/c2ccc(Cl)cc2)C1=O (centres undefined) | -2.5 | . | . | 12.2 | i | . | . | .
Cc1ccc(-c2ccc(CCC(=O)O)n2CC(=O)O)cc1 | -3.1 | -1.8 | 89.0* | -5.1 | i | i | 2.8 | 98.4
COC(=O)c1ccc(C(=O)OC)c(NC(=O)Cc2cccs2)c1 | 1.8 | . | . | -10.3 | . | . | . | .
CNC(C)C(=O)NC(C(=O)N1CCCC1C(=O)NNc1ccccc1)C(C)C (centres undefined) | -3.0 | . | 67.0* | -4.5 | i | . | 9.8 | 94.0
Cc1cc(C)cc(NC(=S)/C(=C(\[O-])c2ccc(Cl)cc2Cl)[n+]2ccc(C(C)(C)C)cc2)c1 | 5.1 | . | 41.0* | -3.2 | i | i | -3.7 | 100.8
Cc1cc(NC(=O)c2ccc(Cl)cc2)no1 | -0.7 | -5.3 | 71.0* | -5.8 | i | i | 0.3 | 94.8
CC1=NN(c2ccccc2)C(=O)C1CCC#N (centres undefined) | . | . | . | -9.6 | . | . | . | .
COc1ccc(CNC(=O)C2CC=CCC2C(=O)O)cc1OC (centres undefined) | 4.0 | 11.5 | 0.0 | -0.7 | i | i | . | . | GRK2 confirm 2=i;FAM quench CP2=103.0
CCN(CC)CCNC(=O)CNC(=O)c1nn(-c2ccc(OC)cc2OC)c(=O)c2ccccc12 | -7.8 | . | 0.0 | 0.0 | i | i | -3.6 | 103.0
CC(c1nnc(SCC(=O)Nc2cccnc2Cl)n1Cc1ccccc1)N(C)C (centres undefined) | 0.6 | -8.5 | 99.0* | -4.0 | i | i | 2.8 | 91.1
CNC(=O)c1[nH]cnc1C(=O)Nc1cccc(Cl)c1 | 4.5 | . | 91.0* | -8.7 | i | . | 93.3* | 98.1 | Aptamer quench=4
O=S(=O)(c1cccc(F)c1)N1CCN(c2nc(-c3cccnc3)nc3ccccc23)CC1 | -11.6 | . | 0.0 | 10.9 | i | . | . | .
COc1ccc(-c2csc(C(C)(O)c3ccc(F)c(F)c3)n2)cc1 (centres undefined) | . | . | . | -11.4 | . | . | . | .
Cc1nc(C)c(C(=O)OCC(=O)Nc2ccc(C)c(C)c2)s1 | -0.7 | . | . | -3.2 | . | . | . | .
CC(=O)c1cccc(NC(=O)CSCc2ccccc2)c1 | -7.5 | -1.5 | 43.0* | -7.5 | i | i | -1.6 | 98.7
Cc1noc(C)c1NC(=O)Nc1ccc2c(c1)CC(=O)N([C@H](C)CO)C[C@@H](C)[C@H](CN(C)CC1CCCCC1)O2 | 0.1 | . | 1.0 | -6.1 | i | . | . | .
COc1cc(OC)cc(-c2c(Sc3ccccc3)c3cc(-c4ccc(SC)cc4)ccc3n2C)c1 | . | . | . | -0.4 | . | . | . | .
CC(NC(=O)COC(=O)Cc1ccc(-c2ccccc2)cc1)c1ccccc1 (centres undefined) | 2.0 | -8.7 | 0.0 | 0.7 | i | i | 1.1 | 21.9*
S=C(NCC1CCCO1)N1CCN(c2ccccc2)CC1 (centres undefined) | 5.3 | -0.7 | 1.0 | -7.5 | i | i | . | .
O=C(NCc1ccco1)C(c1ccncc1)N(C(=O)Cn1nnc2ccccc21)c1ccccc1F (centres undefined) | 0.6 | . | 2.0 | -9.5 | i | i | . | .
COc1ccc(-c2sc(Nc3ccccc3)n[n+]2-c2ccc(F)cc2)cc1Br | -3.2 | . | 0.0 | -18.1 | i | i | . | .
CN(C(=O)C1CCC(=O)N(Cc2ccccc2F)C1)C1CCOCC1 (centres undefined) | 6.9 | . | 1.0 | 0.2 | i | i | . | .
O=C(c1ccccc1)c1ccc(C(=O)N2CCOCC2)cc1 | 0.0 | -7.9 | 1.0 | 0.8 | i | i | . | .
Cc1cccc(NC(=O)C(=O)NCC2CCCN2S(=O)(=O)c2cccs2)c1 (centres undefined) | -1.6 | . | . | 1.9 | . | . | . | .
SMILES | TLR9-MyD88 inh | TLR4-MyD88 BLA | GRK2 aptamer HTS | NOD2 RIPK2 PPI | TMEM16A act | ANO1 block | GRK2 inh confirm | FAM quench CP1 | others
O=C(O)CCc1ccc(-c2ccc(F)cc2)n1CC(=O)O | -9.9 | 6.6 | 6.0 | -12.4 | i | i | . | .
C=CCOc1c(CNC2CCCC2)cc(Cl)cc1OC | -24.9 | 3.3 | 87.0* | 2.6 | i | i | -1.9 | 102.4
CCCN(CC1CC1)C(=O)CSc1ncnc2sc(C)c(C)c12 | -4.2 | -1.1 | 0.0 | -4.0 | i | i | . | .
C/C(=N\OCc1ccc(C#N)cc1)c1ccc(S(=O)(=O)N(C)C)cc1 | 5.3 | . | 47.0* | -11.2 | i | i | 1.1 | 95.7
COc1cc(OC)cc(C(=O)N2CCN(C3CCC(C)CC3)CC2)c1 (centres undefined) | -2.0 | . | . | -8.2 | i | . | . | .
CC(=O)Nc1ccc(-c2ccnc3c2CC(C(=O)NCc2ccco2)O3)cc1 (centres undefined) | . | . | . | -0.7 | . | . | . | .
Cc1ccc(/C=C2/C(=N)N3N=C(CC(=O)N4CCCC4)SC3=NC2=O)cc1 | 2.6 | . | 44.0* | -4.8 | i | i | 3.4 | 99.7
COc1ccc2nc(NC(=O)CSc3nnnn3C3CCCCC3)sc2c1 | -0.3 | -0.4 | 51.0* | -2.8 | . | i | -2.9 | 101.0
CCC1CC(C(=O)Nc2ccccc2)C(=O)O1 (centres undefined) | -12.5 | . | 69.0* | 4.7 | i | i | 0.1 | 100.6
O=C(Nc1ccc(N2CCOCC2)cc1)c1csc([C@H]2C[C@H](O)[C@@H](CO)O2)n1 | . | . | . | -2.9 | . | . | . | .
COc1ccccc1CN1CCNC(=O)C1CC(=O)NCc1cn(C)nc1C (centres undefined) | -0.6 | 3.5 | 0.0 | -0.7 | i | i | . | .
CN1C(=O)[C@@](O)(c2cn(C)c3ccccc23)c2cc(Br)ccc21 | . | . | . | -9.2 | . | . | . | .
O=c1c(Cl)c(N2CCC3(CC2)OCCO3)cnn1C12CC3CC(CC(C3)C1)C2 | . | . | 0.0 | -2.7 | i | i | . | .
O=C(CN(Cc1ccc(F)cc1)C(=O)CCC(=O)Nc1ccccn1)NCc1ccco1 | -0.2 | 8.7 | 100.0* | -12.7 | i | i | 5.3 | 104.8
O=C(Cn1c(=O)c2cccn2c2ccc(F)cc21)NCCCN1CCN(c2ccccc2F)CC1 | 0.6 | . | 0.0 | -3.1 | i | i | -32.3 | 98.2

From PubChem
